Our source for the Potency values is PubChem BioAssay AID1347416 (National Center for Advancing Translational Sciences (NCATS), 2020).

About 1,600 (39%) of roughly 4,100 compounds were called active. Not shown: some 25% with an inconclusive outcome. Calls follow the shape of the dose curve; as a rule, active = well fitted inhibition curve with a large enough effect; inconclusive = small, poorly fitted or top-dose-only effect; inactive = no such curve, though single readings can be large or run the other way. The list shows a part of the results. Entries that show only a call come without a potency.
Potency is read from the fitted curve at half-maximal effect.

The assay is described as follows: qHTS Validation assay for Inhibitors of Plasmodium falciparum Dd2 growth in vitro. Also: nearly all actives have a fitted effect of over 70% in size. Particulars: P. falciparum Dd2 in RBCs, SYBR Green growth, 72 h; series mostly up to 28.7 µM. An outline of the steps:
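P. falciparum Dd2-infected red blood cells (2.5% hematocrit, 0.3% parasitemia) grown 72 h at 37 °C under 5% O2 with compounds in a titration, 29 uM to 0.5 nM final. Growth read as SYBR Green-1 fluorescence after ~16 h lysis; artesunate 300 nM as positive control.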
In general terms: In qHTS, concentration-response curves come from the screen itself.
In the case of `N#C/C(=C\c1ccc(Sc2ccc(Cl)cc2)o1)c1nc2ccccc2[nH]1`, the Potency was 2.99 µM (active).
The figure for `Nc1nc(N)c2cc(Sc3ccc4ccccc4c3)ccc2n1` is 1.33 µM (active).
The value for `O=C(Nc1ccc2c(c1)C(=O)N1CCC[C@H]1C(=O)N2)c1cc(-c2ccccc2)n[nH]1` was “inactive”; that for `CC(=O)Nc1cccc(-c2ccnc(-c3nnc(C)n3Cc3ccccc3)c2)c1` was “inactive”; that for `COc1ccc(Nc2cc(C)nc3ncnn23)cc1Cl` was “inactive”.
The entry for `CN(Cc1cc(-c2cccnc2)no1)C(=O)C1COc2ccccc2C1` (configuration not stated) is “inactive”; for `CC(=O)c1c(N2CCN(C)CC2)[nH]c(-c2ccccc2)nc1=S` it is 5.96 µM (active); for `O=C(NCC12CCC=C1N(CC1CC1)C(=O)CC2)Nc1cccc(F)c1` (configuration not stated) it is “inactive”.
Turning to `COc1ccc(CC(=O)N[C@@H]2CN(c3ccccn3)C[C@H]2CN(C)C)cc1`, the Potency result is “inactive”.
The value for `CCOc1cc(NC(=S)NC)c(OCC)cc1NC(=O)c1ccco1` was “inactive”; that for `COc1ccc(Cl)cc1C(=O)NCc1nnc2c(-c3nc(C(C)C)no3)cccn12` was “inactive”.
The value for `C=CCNC(=S)N1CCN(c2ccc([N+](=O)[O-])cc2)CC1` was 4.22 µM (active); that for `Cc1cnc(CC2CCN(S(=O)(=O)c3ccccc3)CC2)n1Cc1ccccc1` was 5.31 µM (active).
The value for `CC(=O)N1CCc2cc(S(=O)(=O)NC(Cc3ccccc3)C(=O)Nc3cc(C)cc(C)c3)ccc21` (configuration not stated) was “inactive”; that for `CCC(=O)C1=C(c2ccccc2)N(C(=O)CC)n2c(nnc2-c2ccccc2)S1` was 5.96 µM (active); that for `CCN1CCN(c2nc(SC)nc3sc4c(c23)CC(C)(C)OC4)CC1` was “inactive”.
Take `CCN1CCN(c2cc(C)c3cc(NC(=O)c4cc(OC)c(OC)c(OC)c4)ccc3n2)CC1`: the Potency was 1.33 µM (active).
The value for `CCCc1cc(=O)oc2cc(C)cc(OCC(=O)Nc3cccnc3)c12` was 0.531 µM (active); that for `Cc1cccc(CN2CCCN(Cc3ccncc3)C(c3ccccc3)CC(=O)NCC2)c1` (configuration not stated) was 4.22 µM (active); that for `CCC(=O)N1CCN(c2nc3c(s2)CC(C(=O)NCc2ccc(C)o2)CC3)CC1` (configuration not stated) was “inactive”.
The figure for `COc1ccccc1NC(=O)N1CCOc2ccc(CN3CCc4ccccc4C3)cc2C1` is 2.37 µM (active); for `CCCCc1ccc(NC(=O)CSC2=C(C#N)C(c3ccco3)C3=C(CCCC3=O)N2)cc1` (configuration not stated) it is “inactive”; for `COc1ccc(-c2cc(C(=O)O)n(Cc3ccccc3)n2)cc1` it is “inactive”.
On to `Cc1cn2nc(C(=O)N3CCC(C(=O)NCCc4ccccc4)CC3)cc2c(=O)[nH]1`, for which the Potency result was “inactive”.
The value for `CCN1CCN(c2cc(C)c3cc(NC(=O)c4ccc(Br)o4)ccc3n2)CC1` was 6.68 µM (active).
The figure for `CCOC(=O)c1c(CSC(=N)N)n(-c2ccc(C)cc2)c2cc(Br)c(OC(C)=O)cc12` is 5.96 µM (active).
The value for `Cc1ccccc1OCCSc1nc2ccc(NC(=O)c3cccs3)cc2s1` was 5.31 µM (active).
`COc1ccc(C(=O)N2CCN(C(=O)C3CCCCC3)C[C@@H]2C(=O)N[C@H]2CCCNC2=O)cc1`: the Potency result was “inactive”.
The figure for `COc1ccc2cc1Nc1ccc(cc1)C[C@H](NCc1ccc3c(c1)CCO3)C(=O)N(C)[C@H](C(=O)NCCC(C)C)C2` is 3.35 µM (active); for `Cc1noc(C)c1-c1nccc2c(=O)cc(N(C)c3ccccc3)oc12` it is 17.2 µM (active).
For the compound `CN1C(=O)CCC2(C(=O)O)CCCC=C12` (configuration not stated), the Potency entry is “inactive”.
The value for `O=C(CCl)N(c1ccccc1)c1c[nH]c2ccccc12` was 2.11 µM (active); that for `CN(C)c1ccc2ncc(Nc3ccc(Oc4ccccc4)cc3)n2n1` was 8.63 µM (active); that for `O=C(NCCC1=CCCCC1)C1CCN(C(=O)c2ncn3c2COC(c2ccccc2)C3)CC1` (configuration not stated) was “inactive”.
The entry for `O=C(c1cnc2n1CCN(CCc1ccccc1)CC2)N1CCC(c2ccccc2)CC1` is “inactive”.
The value for `Cc1ccc(C)c(NC(=O)CN(C)C(=O)c2ccc(-c3cccc(C(F)(F)F)c3)o2)c1` was 2.11 µM (active); that for `O=C(c1ccc(F)c(Cl)c1)N1CCN(c2cc(C(F)(F)F)ncn2)CC1` was “inactive”; that for `CCc1cccc(-n2c(=O)c3cccnc3n2CC(=O)NCc2ccc(C)cc2)c1` was 1.68 µM (active).
For the compound `O=C1CCN(S(=O)(=O)c2ccccc2)CCCC(C(=O)NCCc2cccnc2)CCN1` (configuration not stated), the Potency result was “inactive”.
The value for `CCN(CC)CCN1C(=O)c2ccccc2NC1c1ccc(C)cc1` (configuration not stated) was 2.99 µM (active); that for `Cc1ccc(CN2CCc3oc(C)c(C(=O)N(C)CC(=O)N4CCCC4)c3C2)cc1` was “inactive”.
Turning to `Cc1nncn1C1CCN(S(=O)(=O)c2ccc(F)c(F)c2)CC1`, the Potency entry was “inactive”.
The value for `COc1ccc(S(=O)(=O)N2CCN(C(=S)NCC3CCCO3)CC2)cc1OC` (configuration not stated) was 6.68 µM (active); that for `O=C1NC(=NC2CCCC2)C2(CCN(Cc3ccsc3)C2)N1c1cccnc1` (configuration not stated) was “inactive”.
Consider `Cc1cccnc1CNC[C@H]1O[C@@H]2C[C@@H](CC(=O)N3CCOCC3)O[C@@H]2[C@@H]1O`, for which the Potency result was “inactive”.
The value for `Cc1cccc(CNCc2ccccc2OCC(O)CN2CCSCC2)c1` (configuration not stated) was 1.5 µM (active); that for `CN1CCN(c2ccc3ncc(Nc4ccccc4-c4ccccc4)n3n2)CC1` was 0.863 µM (active); that for `COc1ccc(CNC(=O)CC[C@@H]2CNC(=O)[C@@H]3C[C@H](NCc4ccccc4)CN23)cc1` was “inactive”.
The value for `COc1cccc(CN2C(=O)OC3(CCN(Cc4ccc5c(c4)CCO5)CC3)C2(C)c2cccnc2)c1` (configuration not stated) was 4.73 µM (active); that for `CCCCCCCNC(=O)C1(CC2CC(c3ccc(Cl)cc3)=NO2)CCN(C(=O)c2cc(OCC)c(OCC)c(OCC)c2)CC1` (configuration not stated) was 3.35 µM (active); that for `COc1ccc(C(=O)N[C@@H]2CCC[C@@H]2C(=O)N2CCN(C(=O)c3ccco3)CC2)cn1` was “inactive”.
The value for `Cc1ccccc1N(C(=O)c1snc(C(N)=O)c1N)C(C(=O)NCC1CCCO1)c1ccc(N(C)C)cc1` (configuration not stated) was 7.5 µM (active); that for `O=C1c2cc(N3CCOCC3)nc(-c3ccccc3)c2CN1Cc1ccccc1` was 21.7 µM (active); that for `O=C1NCc2ccccc2CC12CCCN(Cc1ccccc1)C2` (configuration not stated) was “inactive”.
As to `CCN1CCC(OCCCNC(=O)C2(CCO)CC23CCOCC3)CC1` (configuration not stated), the Potency entry was “inactive”.
The figure for `Cn1c(=O)[nH]c2nnc(-c3ccc(Cl)c(Cl)c3)nc2c1=O` is 8.41 µM (active); for `Cc1cc([N+](=O)[O-])ccc1NC(=O)COc1nsnc1N1CCOCC1` it is 6.68 µM (active).
The entry for `Cc1ccnc(NS(=O)(=O)c2ccc(NC(=O)C(C)(C)C)cc2)n1` is “inactive”; for `CN(C)S(=O)(=O)c1ccc(N2CCCC2)c(C(=O)NC(c2ccccc2)c2ccccc2)c1` it is “inactive”.
In the case of `CC(C)c1noc(-c2cccn3c(CNC(=O)c4cc(F)ccc4Cl)nnc23)n1`, the Potency entry is “inactive”.
The value for `CN1C[C@@H](NC(=O)CC(C)(C)C)C[C@H]1c1nc(-c2ccc(OC(F)(F)F)cc2)no1` was “inactive”.
The value for `COC[C@@H]1CN(Cc2cc(OC)cc(OC)c2)C[C@H]1C(=O)N(C)C` was “inactive”.
